In publication PMC4336329 (PLoS ONE, 2015):
The campaign covered roughly 310,000 compounds. About 14,000 (4.5%) showed an effect of 50% or more. Effects have a minus sign here. Many of the other results were omitted from the sample, so strong results are more common in it than they were.

These compounds were tested against human ether-à-go-go-related gene (hERG) potassium channel (human, UniProt Q12809) (assay: primary screen, population patch clamp on CHO cells stably expressing hERG; higher = less effect of the substance).
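Also: peak tail current of the secondary pulse compared with the same well before compound.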

human ether-à-go-go-related gene (hERG) potassium channel, sequence (Q12809 whole entry, looked up): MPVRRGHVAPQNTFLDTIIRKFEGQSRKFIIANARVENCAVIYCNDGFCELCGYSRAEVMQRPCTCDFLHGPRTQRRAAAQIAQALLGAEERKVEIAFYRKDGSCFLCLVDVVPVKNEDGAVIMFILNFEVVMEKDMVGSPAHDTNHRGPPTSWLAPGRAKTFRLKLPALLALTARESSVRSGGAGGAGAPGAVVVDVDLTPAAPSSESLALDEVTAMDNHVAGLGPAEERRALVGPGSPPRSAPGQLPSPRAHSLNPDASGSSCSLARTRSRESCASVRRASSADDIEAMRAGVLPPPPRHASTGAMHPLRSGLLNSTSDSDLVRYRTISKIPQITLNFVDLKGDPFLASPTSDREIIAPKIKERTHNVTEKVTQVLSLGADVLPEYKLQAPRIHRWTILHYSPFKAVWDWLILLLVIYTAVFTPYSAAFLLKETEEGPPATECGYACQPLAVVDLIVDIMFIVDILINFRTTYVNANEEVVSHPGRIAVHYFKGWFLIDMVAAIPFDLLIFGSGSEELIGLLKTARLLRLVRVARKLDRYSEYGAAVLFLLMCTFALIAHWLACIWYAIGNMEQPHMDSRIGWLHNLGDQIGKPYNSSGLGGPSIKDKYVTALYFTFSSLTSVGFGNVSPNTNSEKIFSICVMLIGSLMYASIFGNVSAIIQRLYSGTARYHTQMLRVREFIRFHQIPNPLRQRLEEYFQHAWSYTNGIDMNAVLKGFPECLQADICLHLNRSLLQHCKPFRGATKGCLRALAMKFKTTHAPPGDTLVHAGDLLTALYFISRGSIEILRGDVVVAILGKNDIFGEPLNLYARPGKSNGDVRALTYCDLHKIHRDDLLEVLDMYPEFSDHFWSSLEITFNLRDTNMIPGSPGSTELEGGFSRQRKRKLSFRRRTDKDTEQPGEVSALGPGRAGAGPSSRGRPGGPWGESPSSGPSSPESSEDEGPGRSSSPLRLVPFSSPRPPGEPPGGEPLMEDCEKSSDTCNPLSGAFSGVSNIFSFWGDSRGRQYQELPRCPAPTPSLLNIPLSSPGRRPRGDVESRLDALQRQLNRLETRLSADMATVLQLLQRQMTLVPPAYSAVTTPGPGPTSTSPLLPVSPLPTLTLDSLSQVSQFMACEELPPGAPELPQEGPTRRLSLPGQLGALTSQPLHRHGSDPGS

Row | Compound | hERG current change (%, negative = inhibition) at 10uM [%]
1 | Cc1cc(C)c(NC(=O)CSc2nc3ccccc3c(=O)n2CCCN2CCOCC2)c(C)c1 | -47.6
2 | O=C(CSc1ccccn1)Nc1ccc(Cl)c([N+](=O)[O-])c1 | -19.6
3 | COC(=O)c1ccc(CN2CCCCC2)cc1 | 1.45
4 | CC(Oc1ccccc1)C(=O)N1CCN(c2ccc(N3CCOCC3)nn2)CC1 (stereo not drawn) | -3.79
5 | Cc1c(/C=N/NC(=O)c2ccc(Br)o2)cnn1C | 21
6 | COc1ccccc1N1CCN(Cc2ccc(OC)c3ccccc23)CC1 | -5.46
7 | CCSc1nc2cc(OC)c(OC)cc2c(=O)n1CC | -2.16
8 | COc1ccc(C2=Nn3c(nnc3-c3ccc(OC)cc3)SC2)cc1 | -55
9 | CCO[C@@H]1OC(C(=O)NCc2nc3ccccc3[nH]2)=C[C@H](c2ccccc2)[C@H]1CCCO | -25.4
10 | CCOc1ccc2nc(N3CCC(C(=O)Nc4nnc(CC)s4)CC3)sc2c1 | 11.9
11 | Cc1cccc(NC(=O)Cn2cccc2)c1 | -5.5
12 | CCC(C)[C@H](NC(=O)NCc1ccc(OC)c(OC)c1)C(=O)O (stereo partly drawn) | 7.82
13 | O=C(Nc1cccc(C(F)(F)F)c1)NC1CCCCC1 | -3.18
14 | Cc1ccc(S(=O)(=O)/C(C#N)=C/c2c(N3CCC(C(N)=O)CC3)nc3c(C)cccn3c2=O)cc1 | -71.4
15 | Cc1onc(-c2ccccc2)c1C(=O)N1CCN(Cc2ccc3c(c2)OCO3)CC1.Cl | 17.5
16 | Cc1cc(NCCN2CCOCC2)n2nc(C)c(-c3ccc(Cl)cc3)c2n1 | -50.2
17 | O=C(COC(=O)c1cc([N+](=O)[O-])ccc1NCCO)c1ccccc1 | -15.9
18 | CN1C(C(=O)NCC2CC2)CC2Cn3c(nc4cc5ccccc5cc43)C21 (stereo not drawn) | -21.2
19 | Cc1ccccc1-n1nnnc1SC(C)C(=O)Nc1ccc(N2CCN(C)CC2)cc1 (stereo not drawn) | -25.4
20 | CCCOc1ccc(NC(=O)CC2C(=O)N(CC)C(=S)N2CCCN2CCN(Cc3ccccc3)CC2)cc1 (stereo not drawn) | -50.5
21 | Cc1cccc(-n2ncc3c(=O)[nH]c(SCC(=O)NCCC4=CCCCC4)nc32)c1 | 10.9
22 | O=C(C1CC1)N1c2ccccc2Sc2ccccc21 | 7.2
23 | CN(C)c1ccc(NC(=O)C2C3C=CC(C3)C2C(=O)O)cc1 (stereo not drawn) | 7.65

Row | Compound | hERG current change (%, negative = inhibition) at 10uM [%]
24 | O=C(CSc1nnc(-c2cnccn2)n1Cc1ccco1)c1ccc2ccccc2c1 | -15.4
25 | CCOC(=O)N1C=CC=C[C@@H]2[C@@H](N3C(=O)c4ccccc4C3=O)C(=O)N21 | 0.941
26 | COC(=O)C1=C(C)N(Cc2ccccc2)C(=O)/C1=C\c1ccco1 | 2.06
27 | Cc1cc(C(=O)NC2CCCN(Cc3ccc(Cl)cc3)C2)no1 (stereo not drawn) | -34.6
28 | CCOC(=O)c1cnc2c(Cl)c(Cl)ccc2c1N1CCN(C)CC1.Cl | -55.5
29 | CCOC(=O)C(CC)Sc1nc2c(c(=O)[nH]c(=O)n2C)n1C/C=C(/C)Cl (stereo not drawn) | -82
30 | Cc1cc(C)n(CCC(=O)Nc2cccc(F)c2)n1 | 5.83
31 | Cc1ccc(CNC(=O)CN2CCN(Cc3ccc(Cl)cc3)C2=O)cc1 | -20.9
32 | COc1ccc(/C=N/Nc2cc(N(C)C)nc(N(C)C)n2)cc1 | -28.5
33 | COc1ccc(CCN2CCCC(CN(C)Cc3cccc(OC)c3)C2)cc1 (stereo not drawn) | -60.6
34 | O=C(COC(=O)/C=C/c1ccc(OC(F)F)cc1)NCCN1C(=O)CSC1=O | -60.8
35 | NS(=O)(=O)c1ccc(NC(=O)/C=C/c2ccccc2Cl)cc1 | 9.54
36 | COc1ccc(CCNS(=O)(=O)c2ccc(S(=O)(=O)N3CCCC3)cc2)cc1OC | -6.61
37 | COCCCNC(=O)CCn1nc(-c2ccc(Cl)cc2)ccc1=O | -27.9
38 | Cc1nc2ccccc2c2oc(C(=O)NCCN3CCN(C)CC3)cc12 | 12.4
39 | Cc1ccc(C(=O)Nc2c(C)cc(-c3ccc(Cl)cc3)oc2=O)cc1 | -6.18
40 | Cc1cc(C)n(CC(O)Cn2c3ccc(Br)cc3c3cc(Br)ccc32)c(=O)n1 (stereo not drawn) | 19.5
41 | Cc1ccc(S(=O)(=O)c2cc3c(=O)n4cccc(C)c4nc3n(C3CCCCC3)c2=N)cc1 | 15.7
42 | O=C(c1ccc(S(=O)(=O)NCc2ccco2)cc1)N1CCN(Cc2ccccc2)CC1 | 2.86
43 | O=C(CSc1ccc2nnc(-c3ccccn3)n2n1)NCC1CCCO1 (stereo not drawn) | -8.53
44 | CCOc1ccc(C(C)=O)cc1CSc1nc(C)cc(C)n1 | -6.21
45 | CCOC(=O)N1CCC(N2C(=O)c3ccccc3C2Nc2cccnc2)CC1 (stereo not drawn) | 1.81
46 | OCC1(Cc2ccccc2C(F)(F)F)CCN(Cc2ccc3c(c2)CCO3)CC1 | -28.7

Row | Compound | hERG current change (%, negative = inhibition) at 10uM [%]
47 | CCCN(CC(=O)Nc1ccccc1C)C(=O)/C=C/c1ccc(OCC)c(OC)c1 | -46.7
48 | COCCn1c(SCC(=O)Nc2sc(C)c(C)c2C#N)nnc1C(C)C | -3.62
49 | CCS(=O)(=O)NC(C)C(c1cccs1)N1CCN(c2ccc(OC)cc2)CC1 (stereo not drawn) | -7.31
50 | COc1ccc(CCNC(=O)c2c(C)nc3ccccn23)cc1 | -4.75
51 | Cl.OC(COCc1ccc2c(c1)OCO2)CN1CCCCC1 (stereo not drawn) | -2.96
52 | COC(=O)COc1ccc2c(-c3ccc(OC)cc3)cc(=O)oc2c1 | -39.2
53 | O=C(CSc1nc(=O)n2ccccc2n1)N1CCCc2ccccc21 | -16.8
54 | CCN(CC)CCNC(=O)C(C)c1nn(C)c(=O)c2ccccc12 (stereo not drawn) | 8.67
55 | O=C(/C=C/c1ccccc1)NC1CC2CCCC(C1)N2Cc1ccccc1 (stereo not drawn) | -69.7
56 | NC(=O)C(c1ccc(Cl)cc1)c1ccc(Sc2ccc(Cl)cc2)nn1 (stereo not drawn) | -9.96
57 | Cc1cc2c(c(=O)o1)C(c1cccs1)C(C#N)=C(N)O2 (stereo not drawn) | 4
58 | COc1ccc(NC2CC(=O)NC2=O)cc1 (stereo not drawn) | 5.24
59 | O=C(CN1C(=O)c2ccccc2C1=O)Nc1ccc(S(=O)(=O)N2CCOCC2)cc1 | -16.9
60 | CCOC(=O)C1CCN(C(=O)c2ccc(OCC)c(OCC)c2)CC1 | -79.4
61 | CCc1nn(CCCN2CCN(c3cccc(Cl)c3)CC2)c(=O)n1CCOc1ccccc1 | -63.2
62 | Cn1ncc(Cl)c1C(=O)NNC(=O)Nc1cccc2ccccc12 | 7.09
63 | OCC1(CCc2ccccc2)CCN(Cc2ccc3nsnc3c2)CC1 | -77.7
64 | COc1cccc(C2C3(C#N)C(N)=NC(OC)(OC)C23C#N)c1 (stereo not drawn) | 9.01
65 | COc1ccc(CCn2c(C)cc(C(=O)CSc3nnnn3C)c2C)cc1 | 0.08
66 | Cc1ccc(CCNC(=O)C2CCC(=O)N(Cc3cccc(F)c3)C2)cc1 (stereo not drawn) | -4.64
67 | COc1cc(OC)cc(C(=O)NC(=S)Nc2ccc3[nH]c(=O)[nH]c3c2)c1 | -27
68 | CC(Nc1nc(-c2cccc(Br)c2)cs1)c1nc2cc(Cl)c(N3CCCCC3)cc2n1CCOCCO (stereo not drawn) | -19.1
69 | CCc1ccc(NC(=S)N(CCCN2CCOCC2)Cc2ccccn2)cc1 | -56.3

Row | Compound | hERG current change (%, negative = inhibition) at 10uM [%]
70 | COc1ccc(NS(=O)(=O)c2ccc(Oc3ncccn3)cc2)cc1 | 3.85
71 | Clc1ccc(-c2c[n+](Cc3ccc(Br)cc3)c3n2CCCCC3)cc1.[Br-] | -66.4
72 | COc1ccc2c(c1)CC/C(=C/c1ccncc1)C2=O | -55.2
73 | CC(C)N1CCC(N2CCN(Cc3cnc(-c4ccccc4)s3)CC2CCO)CC1 (stereo not drawn) | -15.6
74 | Cc1cc2c(cc1S(=O)(=O)CCC(=O)N(C)Cc1ccccc1)OCC(=O)N2 | -35
75 | O=[N+]([O-])c1ccc(N2CCN(CCO)CC2)c2ncccc12 | -45.4
76 | COc1ccc(CN2CCC(n3nccc3NC(=O)C3CC3)CC2)c(OC)c1OC | -51.4
77 | OCC1(Cc2ccccc2)CCN(Cc2cc3ccccc3o2)CC1 | -51.7
78 | Cc1cc(C)n(C(=O)CNC(=O)C2COc3ccccc3O2)n1 (stereo not drawn) | 14.5
79 | COc1ccc(Nc2nc(N3CCCCC3)nc(N3CCCCC3)n2)c(OC)c1 | 15.2
80 | CC(C)C1Cc2c(sc3c2c(=O)n(Cc2ccccc2)c2nncn32)CO1 (stereo not drawn) | -11
81 | O=C1CC2(CCN(C(=O)c3cccc(F)c3)CC2)Oc2ccccc21 | -75.1
82 | Cc1ccc(Oc2nnc(-c3cccs3)c3ccccc23)cc1 | -0.00742
83 | Cc1ccc(-n2cc(CN(C)Cc3nccn3C)c(-c3ccc(F)cc3)n2)cc1 | -37.6
84 | O=C(Nc1cccc(C(F)(F)F)c1)NC1CCN(S(=O)(=O)c2ccc(F)cc2)CC1 | 12.2
85 | CCOC(=O)C1CCN(C(=O)c2ccc(N3CCOCC3)c([N+](=O)[O-])c2)CC1 | -41.8
86 | Cc1ccc(NC(=O)COc2ccc(Br)cc2C)cc1 | 0.803
87 | CCn1c(=O)c(C(=O)NCCCO)c(O)c2ccccc21 | 10.1
88 | COc1ccc(C2NC(c3ccc(OC)cc3)C([N+](=O)[O-])C(C)(C)C2[N+](=O)[O-])cc1 (stereo not drawn) | 41.2
89 | COc1ccc2c(c1)c1c(n2C(C)=O)C(OC(C)=O)=NCC1 | -8.94
90 | CC(NC(=O)CN1CCN(S(=O)(=O)c2ccc(Br)cc2)CC1)c1ccccc1 (stereo not drawn) | -36.9
